According to the OligoGym collection:

Target: C6orf105
Test: pooled miR-30 sensor sort-seq; sequence = guide strand
Details: shRNA

Compared with TTCTTTTCAGCACATCATCCAG, TATCACTCTCTGTCCCTCCTAC is higher in sensor-assay potency score (higher = more potent): -1.18 for the first, 0.281 for the second.

Going from TAATTGAGGAAAGTATACCAGC to TTGCATGATTCAGCCACACGGG, the sensor-assay potency score (higher = more potent) falls from -0.629 to -0.688.

Compared with TTAAGTATCACTCTCTGTCCCT, TTGTAGAGAAAGAGGATCCAGA is lower in sensor-assay potency score (higher = more potent): 0.33 for the first, -0.578 for the second.

First: TCTCCAAGTAGGTAGATGCTGG
Second: TTAAATTTAAGTATCACTCTCT
The sensor-assay potency score (higher = more potent) of the first is lower: -0.762 for the first, 1.11 for the second.

Compared with TAAGTATCACTCTCTGTCCCTC, TTCAGCACATCATCCAGGCAGG is lower in sensor-assay potency score (higher = more potent): -0.473 for the first, -0.972 for the second.

TATATTTCCACCTTGCACCATT showed a sensor-assay potency score (higher = more potent) of -0.555.

Target: C6orf118
Test: as above
Details: shRNA

First: TATGTTTCTCAGATGATTCTGA
Second: TTCAGGTACCTGAACAGCGGGG
The sensor-assay potency score (higher = more potent) of the first is higher: 0.578 for the first, -1.06 for the second.

Compared with TGAAATTCCAGTATGAACCAAA, TTACACAGGGTCTTCACTCCTG is higher in sensor-assay potency score (higher = more potent): -0.164 for the first, 0.491 for the second.

Compared with TACACAGGGTCTTCACTCCTGG, TTGTATAGCTTCATGCTCTATG is higher in sensor-assay potency score (higher = more potent): -0.203 for the first, 0.444 for the second.

Going from TTTTACTAGAGATTAAAGCTGA to TAGAGGTAGACGTCCTCCCGGT, the sensor-assay potency score (higher = more potent) falls from 0.127 to -0.61.

Compared with TTAAGAACTAGTATTGTTGTAA, TTGCTTGGCGAGCACTTCCTTC is lower in sensor-assay potency score (higher = more potent): 0.558 for the first, -1.21 for the second.

With TCTCAGATGATTCTGATCGTTC the sensor-assay potency score (higher = more potent) was -0.778.

Target: C6orf145
Test: as above
Details: shRNA

Going from TATGATCGTCTTCAGCAGCTTC to TTGACTGGACTTTGAAAGCTGG, the sensor-assay potency score (higher = more potent) rises from -1 to -0.406.

First: TGGATTACTAAACATCCCCTGC
Second: TTACTAAACATCCCCTGCCTGT
The sensor-assay potency score (higher = more potent) of the first is higher: -0.823 for the first, -0.858 for the second.

Going from TATACTGTGGTCAATAACTATT to TTTACATTAGCAAATGTCGGTC, the sensor-assay potency score (higher = more potent) rises from -1.52 to -0.665.

First: TATTTGCTAAACAAAATCCATT
Second: ATTTTTTAACACCTGATCCAGA
The sensor-assay potency score (higher = more potent) of the first is lower: -1.51 for the first, -0.814 for the second.

First: TCAATAACTATTGTTTCGGTAT
Second: TCGTTAGTAGACACTGAGCAGA
The sensor-assay potency score (higher = more potent) of the first is higher: -0.234 for the first, -0.734 for the second.

In the case of TTATCTAGTCGGCAATGCCTTC, the sensor-assay potency score (higher = more potent) is reported as -1.25.

Target: C6orf203
Test: as above
Details: shRNA

Compared with TTTGTAGAAAGCATCTTCCACT, TTACTTTTGAGTCTTACGGAAA is lower in sensor-assay potency score (higher = more potent): -0.297 for the first, -1.38 for the second.

Compared with TAGAAAAATACAAGTATCGATT, TAGTTTTTGACTACAGTAGGAT is higher in sensor-assay potency score (higher = more potent): -1.01 for the first, -0.319 for the second.

Compared with TTAGTAGATTTTGTAGACCTTA, TTCAGGACAACATCATACCGAA is lower in sensor-assay potency score (higher = more potent): -0.225 for the first, -0.635 for the second.

Work on TATTACTTTTGAGTCTTACGGA yielded a sensor-assay potency score (higher = more potent) of -0.0954.
